# Bioassay records from PubChem BioAssay.
# Compounds with a hit are over-represented: about 0.78% of the library has one in this group of screens.
# RGS16-Gao HTS: modulates binding between human RGS16 and Galphao | bead-based flow cytometry RGS16-Galphao binding, fluorescence; actives lie on both sides | binding response (% of control), % at 10 µM | actives 0.38% (n = 220,000) | AID 1441;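 further: Galphao activated by GDP with aluminum fluoride before binding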
# RGS8-Gao reg: regulators of human RGS8-Galphao interaction | actives 0.34% (n = 220,000) | P09471 | response (percent of control binding), % at 10 µM | multiplexed bead flow cytometry, RGS8-Galphao binding; actives lie on both sides; in the data active means response below about 60% or above about 140%; inactive means in between;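 further: Galphao activated as the GDP aluminium fluoride complex binding bead-coupled RGS8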
# Target sequence (P09471 whole entry, looked up): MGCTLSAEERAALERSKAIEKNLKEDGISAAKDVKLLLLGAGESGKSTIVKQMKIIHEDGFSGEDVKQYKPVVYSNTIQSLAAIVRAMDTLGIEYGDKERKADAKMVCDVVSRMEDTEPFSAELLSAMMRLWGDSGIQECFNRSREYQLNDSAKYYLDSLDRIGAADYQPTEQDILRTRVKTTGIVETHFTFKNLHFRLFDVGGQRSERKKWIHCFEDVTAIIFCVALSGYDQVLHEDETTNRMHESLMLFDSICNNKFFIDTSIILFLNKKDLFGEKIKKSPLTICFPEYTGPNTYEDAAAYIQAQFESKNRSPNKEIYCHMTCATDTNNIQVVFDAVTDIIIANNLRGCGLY
# RGS7-Gao: modulates binding of RGS7 to human Galphao; Multiplexed bead flow cytometry; actives lie on both sides; P09471; binding response (% of control), % at 10 µM; actives 0.35% (n = 220,000); AID 1439; in the data active means binding response below about 49% or above about 150%; inconclusive means no clear call, values can overlap the other calls; inactive means in between;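 further: fluorescent Galphao held in activated GDP-AlF4 state binding bead-coupled RGS7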
# RGS4-Gao reg: modulates binding of RGS4 to human Galphao | P09471 | Multiplexed bead flow cytometry; actives lie on both sides | binding response (% of control), % at 10 µM | actives 0.33% (n = 220,000) | AID 1415; in the data active means binding response below about 49% or above about 150%; inactive means in between;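 further: fluorescent Galphao activated with aluminum fluoride binding bead-coupled RGS4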
# RGS4-Gao HTS: RGS4-Galphao interaction regulator (human). shares compounds with RGS16-Gao HTS. multiplexed bead flow cytometry, RGS–Galpha-o binding. RGS4–Galpha-o binding response, % at 10 µM. actives 99% (n = 1,600). AID 1504;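 further: fluorescently labeled Galpha-o bound to GDP with aluminium fluoride binding biotinylated RGS beads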
# Target sequence (P09471 whole entry, looked up): as above
# Target sequence (P49798 whole entry, looked up): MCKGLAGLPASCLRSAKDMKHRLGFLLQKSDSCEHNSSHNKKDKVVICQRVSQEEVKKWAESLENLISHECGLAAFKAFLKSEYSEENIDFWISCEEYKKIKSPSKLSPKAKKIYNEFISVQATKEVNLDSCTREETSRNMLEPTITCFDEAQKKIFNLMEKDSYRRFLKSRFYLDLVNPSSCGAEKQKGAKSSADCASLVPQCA
# Avidin counter: biotin-avidin bead binding disruption counter-screen; shares compounds with RGS16-Gao HTS; streptavidin beads, fluorescein-biotin binding, flow cytometry; inhibition, % at 10 µM; 1,700 tested, under 10 active; AID 1783;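 active means inhibition above 50%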;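 further: median green fluorescence of gated singlet beads compared with DMSO control wells; 0% = DMSO wells and 100% = complete loss of bead fluorescence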
# RGS8-Gao single: RGS8-Galphao interaction regulation, single point confirmation; shares compounds with RGS16-Gao HTS; AID 1836; actives 3% (n = 1,700); binding response (% of control), % at 10 µM; bead-based flow cytometry RGS8-Galphao binding, fluorescence; actives lie on both sides; in the data active means binding response below about 72% or above about 130%; inactive means in between;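 further: Galphao activated as GDP AlF4 complex before binding bead RGS8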
# RGS7-Gao single: RGS7-Galphao interaction regulation, single point confirmation; shares compounds with RGS16-Gao HTS; actives 7.8% (n = 1,700); response (percent of control binding), % at 10 µM; bead-based flow cytometry RGS7-Galphao binding; actives lie on both sides; in the data active means response below about 75% or above about 130%; inactive means in between;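 further: fluorescent Galphao activated with GDP and aluminum fluoride binding bead-coupled RGS7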
# RGS16-Gao conf: confirmation of regulators of human RGS16-Galphao interaction; shares compounds with RGS16-Gao HTS; bead-based flow cytometry, RGS16-Galphao binding; actives lie on both sides; response (% of control binding), % at 10 µM; actives 4% (n = 1,700); AID 1838; in the data active means response below about 74% or above about 130%; inactive means in between;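 further: Galphao activated as the GDP aluminium fluoride complex binding bead-coupled RGS16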
# RGS4-Gao confirm: confirmation of regulators of human RGS4-Galphao interaction. shares compounds with RGS16-Gao HTS. RGS4-Galphao binding, multiplexed bead flow cytometry; actives lie on both sides. binding response (% of control), % at 10 µM. actives 4% (n = 1,700); in the data active means binding response below about 74% or above about 130%; inactive means in between
# RGS19-Gao single: RGS19-Galphao interaction regulation, single point confirmation. shares compounds with RGS16-Gao HTS. response (percent of control binding), % at 10 µM. actives 5% (n = 1,700). bead-based flow cytometry RGS19-Galphao binding; actives lie on both sides; in the data active means response below about 50% or above about 160%; inactive means in between;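 further: 100% = no compound control and 0% = blank background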
# Starred values were filed as active, the others as inactive; i = inactive; ? = inconclusive; · = not tested or not shown; + = active, no number; [ ] = remark or other dose. Unless noted, how the calls were made is not given here.
SMILES,RGS16-Gao HTS,RGS8-Gao reg,RGS7-Gao,RGS4-Gao reg,Avidin counter,RGS8-Gao single,RGS7-Gao single,RGS16-Gao conf,RGS4-Gao confirm,RGS19-Gao single,others
NCCCC[C@H]1CNC(=S)N1CC1(c2ccccc2)CC1,98,101,?,105,·,·,·,·,·,·,
Cc1cccnc1NC(=O)C1CCCN(S(=O)(=O)c2ccc3c(c2)oc(=O)n3C)C1 (stereo not drawn),229,142*[activator],114,116,0,101,101,99,101,98,RGS4-Gao HTS=116*
CCOC(=O)Cc1cc(=O)[nH]c(/N=C(\N)Nc2ccc(C)cc2C)n1,104,97,102,95,·,·,·,·,·,·,
CC1Cc2ccccc2N1C(=S)NC(=O)c1ccco1 (stereo not drawn),99,99,?,101,·,·,·,·,·,·,
CCCS(=O)(=O)Nc1cccc(-c2nc3cccnc3s2)c1,105,102,?,103,·,·,·,·,·,·,
NC(=O)c1ccc(C23CC4CC(CC(C4)C2)C3)o1,202*[activator],118,96,101,-1,110,100,108,99,90,RGS4-Gao HTS=101*
COc1ccc(CNC(=O)C2CSC(c3ccc(OC)cc3)N2C(C)=O)cc1 (stereo not drawn),82,70,217*[activator],106,-2,103,104,103,103,106,RGS4-Gao HTS=106*
CC(C)NS(=O)(=O)c1ccc(OCC(=O)Nc2ccc3c(c2)OCO3)cc1,33,39*,31*,38*,-2,99,96,99,97,92,
O=C(CCC(=O)Nc1ccc(Cl)cc1Cl)NNC(=O)Nc1ccccc1,99,99,?,101,·,·,·,·,·,·,
CCCN1CCN(CCCNC(=O)CCNC(=O)Cn2ccc3ccccc3c2=O)CC1,230,142*[activator],105,104,2,101,103,103,102,106,RGS4-Gao HTS=104*
COc1ccc(Br)cc1/C=N/Nc1cccc(C(=O)O)c1,98,99,172*[activator],112,1,96,64*,81,79,67,RGS4-Gao HTS=112*
Cc1ccc(NC(=O)Cn2sc3nc(C)cc(C)c3c2=O)c(Cl)c1,16*,67,?,88,0,65*,88,22*,82,18*,RGS4-Gao HTS=88*
NC(=O)C1(N2CCCCC2)CCN(C(=O)NC23CC4CC(CC(C4)C2)C3)CC1,104,98,100,102,·,·,·,·,·,·,
CCOC(=O)c1[nH]c2cc(OC)c(OC)cc2c1NC(=O)CCN1CCSCC1,9.8*,21*,?,17*,-2,95,90,95,95,85,
COc1cc(C2C(C#N)=C(N)OC3=C2C(=O)CC(C)(C)C3)ccc1OC(=O)N1CCOCC1 (stereo not drawn),98,100,98,97,·,·,·,·,·,·,
COc1ccc(C(=O)/C=C/c2ccc(OC(=O)c3cc(OC)c(OC)c(OC)c3)cc2)cc1,697,159*[activator],129,120,0,103,101,102,100,92,RGS4-Gao HTS=120*
COc1ccc2c(c1)c1nc(SCC(C)C)n(CCO)c(=O)c1n2C,59,49*,42*,41*,0,97,93,98,97,103,
O=C(OCC(=O)N1CCN(C(=O)c2ccco2)CC1)C1=COCCO1,90,91,138,94,·,·,·,·,·,·,
C/C(N)=C(/C#N)C(=O)COC(=O)C(c1ccccc1)c1ccccc1,97,100,93,101,·,·,·,·,·,·,
O=c1[nH]c2cc3c(cc2cc1CN(CC1CCCO1)S(=O)(=O)c1ccc(Cl)cc1)OCCO3 (stereo not drawn),403,147*[activator],110,110,1,100,107,103,106,103,RGS4-Gao HTS=110*
O=C(Nc1cccc2ncccc12)c1cccnc1,·,·,·,·,-1,104,110,98,104,83,
CN(C(=O)c1ccc(C#N)cc1)c1nnc(-c2ccccn2)s1,102,101,103,102,·,·,·,·,·,·,
COc1ccc(CNCCC(c2ccc(OC(C)C)cc2)C(C)C)cc1OC (stereo not drawn),229,142*[activator],120,117,3,103,99,103,98,97,RGS4-Gao HTS=117*
NS(=O)(=O)c1ccc(N/N=C/c2ccc(O)c(O)c2O)c([N+](=O)[O-])c1,20*,39*,?,69,-9,43*,35*,42*,71*,-0.4*,RGS4-Gao HTS=69*
Cc1ccc(C(=O)N/C(=C/c2cccnc2)C(=O)NCc2ccco2)cc1,105,105,101,104,·,·,·,·,·,·,
SMILES,RGS16-Gao HTS,RGS8-Gao reg,RGS7-Gao,RGS4-Gao reg,Avidin counter,RGS8-Gao single,RGS7-Gao single,RGS16-Gao conf,RGS4-Gao confirm,RGS19-Gao single,others
CCCn1c(N)c(C(=O)CSc2nc3ccccc3c(=O)n2Cc2ccccc2)c(=O)[nH]c1=O,354,112,158*[activator],227*[activator],2,89,65*,78,78,48*,
C=C1c2cccc(O)c2C(O)=C2C(=O)[C@]3(O)C(O)=C(C(N)=O)C(=O)[C@@H](N(C)C)[C@@H]3[C@@H](O)[C@H]12,96,101,105,92,·,·,·,·,·,·,
O=C1/C(=C/c2cccnc2)SC(=S)N1c1ccc(O)cc1,107,101,?,101,·,·,·,·,·,·,
O=C(Cn1cnc2c(cnn2-c2ccccc2)c1=O)Nc1ccc(S(=O)(=O)N2CCOCC2)cc1,20*,77,90,95,2,97,93,95,93,189*[activator],RGS4-Gao HTS=95*
COc1ccc(-c2nnc(SCC(=O)c3[nH]c(C)c(C(C)=O)c3C)o2)cc1,180*[activator],112,126,175*[activator],0,98,96,94,90,103,
O=C(COc1ccc2ccccc2c1)NCCNC(=O)COc1ccc2ccccc2c1,89,95,99,89,·,·,·,·,·,·,
O=C(CN1C(=O)NC2(CCCC2)C1=O)Nc1nc(-c2ccc(F)cc2)cs1,95,100,101,99,·,·,·,·,·,·,
Cc1cc(NC(=O)c2ccc(C)s2)n(-c2nc3ccccc3[nH]2)n1,0.3*,12*,13*,14*,0,95,87,90,92,92,
COc1cc(C(=O)NCC(c2cccs2)N(C)C)cc(Cl)c1OC(C)C (stereo not drawn),211*[activator],122,120,116,2,103,109,105,106,112,RGS4-Gao HTS=116*
